The values below come from PubChem BioAssay (Tox21).

The structures appear in SMILES notation. Inconclusive results are not listed. Entries that show only a call come without a potency. The source made the active and inactive calls. The call rests on the fitted dose curve.

One assay in a line: qHTS assay for small molecule agonists of the p53 signaling pathway - cell viability (AID 651633).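 Further: p53RE-bla HCT reporter cells with a stable beta-lactamase p53 reporter; nearly all actives have a fitted effect of over 30% in size.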 The following applies: p53RE-bla HCT-116 viability, ATP luminescence, 16 h; series mostly up to 83.3 µM. In outline: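 p53RE-bla cells, seeded at 4,000 per well and rested 5 h at 37 C/5% CO2, received compounds in DMSO for 16 h at 37 C. CellTiter-Glo was then added, and luminescence was read after 30 min at room temperature to gauge cytotoxicity.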
(In general: Quantitative high-throughput screening tests each substance at several concentrations.)
In the case of `C=C(C)C(=O)OCCC(F)(F)C(F)(F)C(F)(F)C(F)(F)C(F)(F)C(F)(F)F`, the Potency entry is “inactive”.
On the same count and under the same terms, then `CC1CCc2nccnc21` (centres undefined), with “inactive”.
As to `O=C(C(=O)c1ccco1)c1ccco1`, the Potency entry was “inactive”.
For the molecule `CC1C(C)(C)C2=C(C(=O)CCC2)C1(C)C` (centres undefined), the Potency entry is “inactive”.
With `Cc1cccc2sc(N)nc12`, the Potency entry is “inactive”.
In the case of `O=c1[nH][nH]c(=O)c2cc([N+](=O)[O-])ccc12`, the Potency entry is “inactive”.
Take `CCCCCCOC(=O)CCCCC`: the Potency entry is “inactive”.
With `O=NN(CCCl)C(=O)NCCCl`, the Potency entry is “inactive”.
On to `O=S(=O)(O)CO`, for which the Potency entry was “inactive”.
With `CC(C)(O)c1coc(S(=O)(=O)NC(=O)Nc2c3c(cc4c2CCC4)CCC3)c1`, the Potency entry was “inactive”.
Still for that read-out and setting: then `Nc1ccn([C@H]2CS[C@@H](CO)O2)c(=O)n1`, with “inactive”; and `Nc1ccc(S(=O)(=O)NCc2ccccc2)cc1`, with “inactive”; and `Nc1ccc(N=Nc2ccc(N)cc2)cc1`, with “inactive”.
On to `O=c1[nH]c2cc(C(F)(F)F)c(N3CCOCC3)cc2n(CP(=O)(O)O)c1=O`, for which the Potency entry is “inactive”.
`CC(O)Cn1cnc2c1c(=O)n(C)c(=O)n2C` (centres undefined): the Potency entry is “inactive”.
Take `CCN(CC)CCOC(=O)C(c1ccccc1)c1ccccc1`: the Potency entry is “inactive”.
Same read-out and setting: in the case of `O=C(O)CN1C(=O)c2cccc3cccc(c23)C1=O` it was “inactive”.
For the molecule `CC(C)COC(=O)COc1cc(Cl)c(Cl)cc1Cl`, the Potency entry is “inactive”.
For the molecule `C[C@H](CS)C(=O)N1CCC[C@H]1C(=O)O`, the Potency entry is “inactive”.
As for `CCCCCCC(CO)CCCC` (centres undefined), the Potency entry was “inactive”.
Turning to `CC(=O)OC(C)C[N+](C)(C)C` (centres undefined), the Potency result was “inactive”.
Regarding `CN=C(N)NC(=O)Nc1c(C)cccc1C`, the Potency result is “inactive”.
With `CSSc1ccoc1C`, the Potency result is “inactive”.
Same read-out and setting: then `CCCCCCCC(=O)OCCCCCC`, with “inactive”; and `CC(C)(C)S`, with “inactive”.
On the same count and under the same terms, then `BrC(Br)C(Br)Br`, with “inactive”.
On the same count and under the same terms, in the case of `CC1=CC[C@@]23C[C@@H]1C(C)(C)[C@@H]2CC[C@H]3C` it was “inactive”; in that of `Nc1nc2ccc(OC(F)(F)F)cc2s1`, “inactive”.
For `CC[C@H]1OC(=O)[C@H](C)[C@@H](O[C@H]2C[C@@](C)(OC)[C@@H](O)[C@H](C)O2)[C@H](C)[C@@H](O[C@@H]2O[C@H](C)C[C@H](N(C)C)[C@H]2O)[C@](C)(O)C[C@@H](C)CN(C)[C@H](C)[C@@H](O)[C@]1(C)O`, the Potency result was “inactive”.
Regarding `C1=CCC2CC=CC2C1` (centres undefined), the Potency entry was “inactive”.
Turning to `CCCCCCCCCCCCCCCCCC(=O)OCC(CC)CCCC` (centres undefined), the Potency result was “inactive”.
As for `O=P(O)(O)Oc1ccccc1`, the Potency result was “inactive”.
Take `Cc1cccc(C)c1NC(=O)c1cc(S(N)(=O)=O)c(Cl)cc1O`: the Potency result is “inactive”.
Consider `O=[N+]([O-])c1ccc2ncccc2c1`, for which the Potency result is “inactive”.
The same measure, in the same setting: in the case of `O=CNNC=O` it was “inactive”; in that of `CNc1c2c(nn1C)CCCC2`, “inactive”; in that of `COc1ccc(-c2cc(C(F)F)nn2-c2ccc(S(N)(=O)=O)cc2)cc1F`, “inactive”.

Another assay is described as follows: qHTS assay for small molecules that induce genotoxicity in human embryonic kidney cells expressing luciferase-tagged ATAD5 - cell viability (AID 651634). Further: nearly all actives have a fitted effect of over 25% in size. Further: potency means the concentration at half of the fitted maximal effect. The following applies: HEK293T ATAD5-luc cells viability, CellTiter-Fluor, 15.5 h; series mostly up to 83.3 µM. The essentials: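 HEK293T cells carrying luciferase-tagged ATAD5, 2,000 cells/well, exposed to compound for 15.5 hr at 37C. Viability read as live-cell protease activity by CellTiter-Fluor fluorescence after 30 min at 37C.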
Consider `C=C(C)C(=O)OCCC(F)(F)C(F)(F)C(F)(F)C(F)(F)C(F)(F)C(F)(F)F`, for which the Potency result is “inactive”.
Regarding `CC1CCc2nccnc21` (centres undefined), the Potency entry is “inactive”.
Take `O=C(C(=O)c1ccco1)c1ccco1`: the Potency result is “inactive”.
Still for that read-out and setting: then `CC1C(C)(C)C2=C(C(=O)CCC2)C1(C)C` (centres undefined), with “inactive”; and `Cc1cccc2sc(N)nc12`, with “inactive”; and `O=c1[nH][nH]c(=O)c2cc([N+](=O)[O-])ccc12`, with “inactive”.
Take `CCCCCCOC(=O)CCCCC`: the Potency result is “inactive”.
For `O=NN(CCCl)C(=O)NCCCl`, the Potency result was “inactive”.
Turning to `O=S(=O)(O)CO`, the Potency entry was “inactive”.
Take `CC(C)(O)c1coc(S(=O)(=O)NC(=O)Nc2c3c(cc4c2CCC4)CCC3)c1`: the Potency entry was “inactive”.
Take `Nc1ccn([C@H]2CS[C@@H](CO)O2)c(=O)n1`: the Potency entry is “inactive”.
For the molecule `Nc1ccc(S(=O)(=O)NCc2ccccc2)cc1`, the Potency result was “inactive”.
Turning to `Nc1ccc(N=Nc2ccc(N)cc2)cc1`, the Potency was 27.3 µM (active).
As for `O=c1[nH]c2cc(C(F)(F)F)c(N3CCOCC3)cc2n(CP(=O)(O)O)c1=O`, the Potency entry is “inactive”.
For the molecule `CC(O)Cn1cnc2c1c(=O)n(C)c(=O)n2C` (centres undefined), the Potency entry is “inactive”.
On the same count and under the same terms, in the case of `CCN(CC)CCOC(=O)C(c1ccccc1)c1ccccc1` it was “inactive”; in that of `O=C(O)CN1C(=O)c2cccc3cccc(c23)C1=O`, “inactive”.
Regarding `CC(C)COC(=O)COc1cc(Cl)c(Cl)cc1Cl`, the Potency result was “inactive”.
In the case of `C[C@H](CS)C(=O)N1CCC[C@H]1C(=O)O`, the Potency result is “inactive”.
Consider `CCCCCCC(CO)CCCC` (centres undefined), for which the Potency result is “inactive”.
Turning to `CC(=O)OC(C)C[N+](C)(C)C` (centres undefined), the Potency result is “inactive”.
For `CN=C(N)NC(=O)Nc1c(C)cccc1C`, the Potency entry is “inactive”.
For the molecule `CSSc1ccoc1C`, the Potency entry was “inactive”.
In the case of `CCCCCCCC(=O)OCCCCCC`, the Potency entry is “inactive”.
On to `CC(C)(C)S`, for which the Potency result is “inactive”.
`BrC(Br)C(Br)Br`: the Potency entry is “inactive”.
`CC1=CC[C@@]23C[C@@H]1C(C)(C)[C@@H]2CC[C@H]3C`: the Potency result was “inactive”.
As to `Nc1nc2ccc(OC(F)(F)F)cc2s1`, the Potency result was “inactive”.
`CC[C@H]1OC(=O)[C@H](C)[C@@H](O[C@H]2C[C@@](C)(OC)[C@@H](O)[C@H](C)O2)[C@H](C)[C@@H](O[C@@H]2O[C@H](C)C[C@H](N(C)C)[C@H]2O)[C@](C)(O)C[C@@H](C)CN(C)[C@H](C)[C@@H](O)[C@]1(C)O`: the Potency result is “inactive”.
`C1=CCC2CC=CC2C1` (centres undefined): the Potency result was “inactive”.
As for `CCCCCCCCCCCCCCCCCC(=O)OCC(CC)CCCC` (centres undefined), the Potency result was “inactive”.
On to `O=P(O)(O)Oc1ccccc1`, for which the Potency entry was “inactive”.
With `Cc1cccc(C)c1NC(=O)c1cc(S(N)(=O)=O)c(Cl)cc1O`, the Potency result is “inactive”.
Consider `O=[N+]([O-])c1ccc2ncccc2c1`, for which the Potency result was “inactive”.
Take `O=CNNC=O`: the Potency result was “inactive”.
Turning to `CNc1c2c(nn1C)CCCC2`, the Potency entry is “inactive”.
Consider `COc1ccc(-c2cc(C(F)F)nn2-c2ccc(S(N)(=O)=O)cc2)cc1F`, for which the Potency entry is “inactive”.
